A short description of assay [1]: AP1 Signaling Pathway (AID 357).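 Further: ME-180 reporter cells stimulated with EGF at its EC50 level; on the % scale 0 is the no-effect control and ±100 the full control effect.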 The conditions noted are these: ME-180 AP-1-bla reporter, EGF-induced, beta-lactamase ratio, 5 h; at 7.69 µM (top of the series) unless noted. The method in brief:
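Beta-lactamase reporter under AP-1 response element, ME-180 background. Stimulus: EC50 EGF. Compound exposure 5 h, 37 °C. Detection: CCF4, 2.5 h RT, 460/530 nm. Values: AC50 from titration.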

Assay [2] concerns the target Cytochrome P450 1A2 (Homo sapiens) (UniProt P05177). Briefly: p450-cyp1a2 (AID 410; calls by dose curve; further: potency means the concentration at half of the fitted maximal effect;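 on activity change, negative = inhibition: -100% = full effect of reference inhibitor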). In outline: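 Luminescent demethylation readout: Luciferin-ME (100uM, equal to Km) turned over by 20nM CYP1A2 for 60 min at room temperature after NADPH regeneration addition, following 10 min compound preincubation. Normalization used 57 uM furafylline as full inhibition.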
Assay [3] can be described thus: NFAT Signaling Pathway (AID 444).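 Further: carbachol stimulus at about its EC50 of 1 µM final; on the % scale 0 is the no-effect control and ±100 the full control effect.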 The note with it: Jurkat NFAT-bla M1, carbachol, beta-lactamase ratio, 5 h; at 7.69 µM (top of the series) unless noted. In outline: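 Jurkat cells carrying an NFAT-driven β-lactamase reporter and co-transfected muscarinic M1 receptor were treated with compound plus carbachol (1 uM final, an EC50 level) for 5 h at 37 °C. CCF4 loading followed for 1 h at RT; 460/530 nm ratio gave %activity.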

Assay [4] in a line: Stat Signaling Pathway (AID 446).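 Further: ME-180 cervical cancer cells given 40 pM IL-6 alongside compound; SIE-controlled beta-lactamase reporter measured as 460/530 nm FRET emission ratio; on the % scale 0 is the no-effect control and ±100 the full control effect.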 The note with it: ME-180 (cervical carcinoma) SIE beta-lactamase reporter, IL-6 stimulated, 5 h; at 7.69 µM (top of the series) unless noted. The method in brief:
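Normalization used AC90 stimulation (300 pM IL-6) and AC90 inhibition (125 nM pan-JAK inhibitor at 40 pM IL-6). The underlying signal is SIE-driven beta-lactamase in ME-180 cells after 5 h IL-6 exposure with compound.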

Assay [5] concerns the target Glucocorticoid receptor (Homo sapiens) (UniProt P04150). Briefly: GR-EFC Redistribution (AID 451; calls by dose curve; further: potency means the concentration at half of the fitted maximal effect). The conditions noted are these: CHO-K1 GR-EFC translocation, beta-gal luminescence, 2 h. In outline:
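CHO-K1 cells stably expressing nuclear-localized β-gal enzyme acceptor and GR fused C-terminally to the enzyme donor fragment; ligand-driven nuclear translocation restores β-gal by complementation. Compounds titrated up to 46 uM final, 2 h at 37 °C; luminescence read.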

In assay [6] the target is Mitogen-activated protein kinase 10 (Mus musculus) (UniProt Q61831). Briefly: JNK3 AlphaScreen Assay (AID 530).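 Further: kinase came from lysate of stimulated human HepG2 cells; signal reports phosphorylation of biotinylated GST-cJun 1-79 at Ser73 with 10 µM ATP; on the % scale 0 is the no-effect control and ±100 the full control effect.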 In outline:
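Phosphorylation of biotinylated GST-cJun(1-79) at Ser73 is measured by AlphaScreen proximity luminescence. Enzyme is JNK3 in HepG2 lysates activated with interleukin-1beta and tumor necrosis factor alpha; ATP is 10 uM final.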
(In general: Bead proximity is the source of the signal in Alpha formats.)

For assay [7], the target named is Cytochrome P450 3A4 (Homo sapiens) (UniProt P08684). Briefly: qHTS Assay for Inhibitors and Substrates of Cytochrome P450 3A4 (AID 884; active means well fitted curve in the direction sought with a large enough effect; an effect the other way counts as inactive or inconclusive; further: on the % scale 0 is the no-effect control and ±100 the full control effect; nearly all actives have a fitted effect of over 50% in size). The method in brief:
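Luminescent readout of luciferin produced by CYP3A4 (20 nM) dealkylation of Luciferin-PPXE, 25 uM (its KM). NADPH-driven reaction ran 60 min at RT after 10 min compound preincubation; data scaled to 57 uM ketoconazole as 100% inhibition.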

The target is the same in assay [8]. Briefly: qHTS Assay for Activators of Cytochrome P450 3A4 (AID 885; active means well fitted curve in the direction sought with a large enough effect; an effect the other way counts as inactive or inconclusive; further: nearly all actives have a fitted effect of over 65% in size; further: potency means the concentration at half of the fitted maximal effect). In outline:
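Human CYP3A4 dealkylates Luciferin-PPXE to luciferin, which luciferase detection converts to light. Substrate was at its KM (25uM), buffer 200mM KPO4, reaction 60 min at RT.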
In general terms: qHTS replaces the single test concentration by a dilution series.

A short description of assay [9]: qHTS Assay for Lipid Storage Modulators (AID 1519; calls by dose curve). The conditions noted are these: Drosophila S3 cells, BODIPY lipid droplet/cell ratio, laser cytometry, cells loaded with oleic acid; for activity change, negative = inhibition: at 57.5 µM (top of the series). The method in brief: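 Cells seeded at 5,000 per well were treated with compounds over a concentration series and loaded with oleic acid (400 uM, as added). Lipid droplet fluorescence (488 nm excitation, 500-530 nm channel) was read by laser-scanning cytometry and normalized to 20 uM Triacsin C.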

Assay [10] addresses N-terminal Xaa-Pro-Lys N-methyltransferase 1 (Homo sapiens) (UniProt Q9BV86). The assay can be described thus: Confirmatory qHTS for Inhibitors of N-terminal methyltransferase 1 (NTMT1): MTaseGlo Assay (AID 1645874; active means well fitted curve in the direction sought with a large enough effect; an effect the other way counts as inactive or inconclusive; further: potency means the concentration at half of the fitted maximal effect; nearly all actives have a fitted effect of over 65% in size). In outline: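 Inhibition was derived from luminescence after SAH-to-ATP conversion, scaled between no-enzyme and DMSO wells, then fitted by 4-parameter Hill. Conditions: 125 nM NTMT1, 100 uM SAM, 1 uM SPKRIA, 30 min RT.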

The target in assay [11] is Lysosomal acid glucosylceramidase (Homo sapiens) (UniProt P04062). The assay can be described thus: Glucocerebrosidase-p2 (AID 348; in the data active means potency below about 10 µM; further: potency means the concentration at half of the fitted maximal effect). The conditions noted are these: purified GBA, blue fluorogenic substrate, 40 min. In outline:
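Normal human glucocerebrosidase (0.2 nM) with blue fluorogenic substrate (80 uM final) in citrate/phosphate pH 5.9 with 10mM sodium taurocholate, 0.01% tween-20; 40 min RT, NaOH/glycine stop; fluorescence Ex 365/Em 440; AC50 from a titration from 0.6 nM upwards.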

For assay [12], the target named is Glucocorticoid receptor (Homo sapiens) (UniProt P04150). Briefly: GR-GFP Redistribution (AID 450;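 active means compounds whose dose series gives a full or clear partial fitted curve of increased nuclear translocation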; further: potency means the concentration at half of the fitted maximal effect). The note with it: U2OS GR-GFP nuclear translocation, laser cytometry, 2 h.
Glucocorticoid receptor (Homo sapiens), sequence (P04150 whole entry, looked up, the tested form may be a part): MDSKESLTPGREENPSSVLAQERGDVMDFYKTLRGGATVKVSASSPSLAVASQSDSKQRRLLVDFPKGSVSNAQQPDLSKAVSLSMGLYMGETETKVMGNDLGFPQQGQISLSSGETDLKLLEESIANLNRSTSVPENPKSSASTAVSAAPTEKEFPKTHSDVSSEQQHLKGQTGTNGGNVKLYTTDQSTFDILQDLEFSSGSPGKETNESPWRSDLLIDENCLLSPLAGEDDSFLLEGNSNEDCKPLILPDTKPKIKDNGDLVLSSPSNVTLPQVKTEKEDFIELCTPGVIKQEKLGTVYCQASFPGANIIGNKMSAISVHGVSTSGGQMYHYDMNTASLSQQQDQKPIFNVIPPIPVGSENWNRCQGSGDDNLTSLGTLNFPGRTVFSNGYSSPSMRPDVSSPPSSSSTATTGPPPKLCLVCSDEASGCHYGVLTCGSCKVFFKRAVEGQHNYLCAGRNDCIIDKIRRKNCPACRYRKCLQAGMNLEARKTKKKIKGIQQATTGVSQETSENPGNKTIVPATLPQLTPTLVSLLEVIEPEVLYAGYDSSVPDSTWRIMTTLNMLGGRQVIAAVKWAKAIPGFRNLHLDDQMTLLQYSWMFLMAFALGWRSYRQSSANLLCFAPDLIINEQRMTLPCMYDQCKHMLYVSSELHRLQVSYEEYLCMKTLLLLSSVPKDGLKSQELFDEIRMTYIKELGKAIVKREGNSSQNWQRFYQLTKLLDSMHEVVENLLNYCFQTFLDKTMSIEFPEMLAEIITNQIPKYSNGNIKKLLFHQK
The target in assay [13] is Dual specificity protein kinase CLK4 (Homo sapiens) (UniProt Q9HAZ1). The assay can be described thus: qHTS Assay for Inhibitors of CDC-like Kinase 4 (Kinase-Glo Assay) (AID 1770; active means well fitted curve in the direction sought with a large enough effect; an effect the other way counts as inactive or inconclusive; further: on the % scale 0 is the no-effect control and ±100 the full control effect; nearly all actives have a fitted effect of over 65% in size). The method in brief:
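Luminescent ATP-depletion read-out (Kinase-Glo) after 4.5 h room-temperature reaction of Clk4 (25 nM final) with RS peptide (100 uM) and ATP (1 uM), pH 7.5 Tris buffer with MgCl2 and DTT.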

Assay [14] shares this target. The assay can be described thus: qHTS Assay for Inhibitors of CDC-like Kinase 4 (ADP-FP Assay) (AID 1795; active means well fitted curve in the direction sought with a large enough effect; an effect the other way counts as inactive or inconclusive;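 further: recombinant human CLK4 phosphorylating RS repeat peptide at 1 µM ATP; on the % scale 0 is the no-effect control and ±100 the full control effect; nearly all actives have a fitted effect of over 60% in size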). The method in brief:
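Kinase activity was measured as ADP production using Transcreener orange tracer (4 nM) and ADP antibody (1 ug/mL) fluorescence polarization, with ADP calculated from a calibration curve. The 1 h reaction contained 6.25 nM Clk4, 1 uM ATP and 100 uM RS peptide at pH 7.5 with Mg2+.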

Assay [15] deals with Ubiquitin carboxyl-terminal hydrolase 1 (Homo sapiens) (UniProt O94782). The assay can be described thus: Inhibitors of USP1/UAF1: Pilot qHTS (AID 504865; active means well fitted curve in the direction sought with a large enough effect; an effect the other way counts as inactive or inconclusive;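 further: rhodamine fluorescence freed from ubiquitin-rhodamine substrate followed over time; top concentration of the series differs between compounds; on the % scale 0 is the no-effect control and ±100 the full control effect; nearly all actives have a fitted effect of over 35% in size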). The method in brief:
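Deubiquitinase activity followed as kinetic rhodamine fluorescence release from 150 nM Ub-Rho. 1 nM USP1/UAF1 with compound, after 15 min room-temperature preincubation, in HEPES pH 7.8 buffer containing TCEP, EDTA, BSA and Tween-20.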

The target of assay [16] is 3',5'-cyclic-AMP phosphodiesterase 4B (Homo sapiens) (UniProt Q07343). Briefly: qHTS Assay for Inhibitors of PDE-IV (AID 607; active means well fitted activation curve with a large enough effect in the main read-out, with a control signal flat, not every such curve was filed as active; further: % of control where 0% means no effect). In outline:
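HEK293 ACTOne cells with CNG channel (1000/well), endogenous PDE4; membrane potential dye, compounds up to 22.9 uM final. Fluorescence Ex 535/Em 590; RO 20-1724 (100 uM final) as reference.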

[17] abbreviates: measured here: cell count channel max response.
[18] abbreviates: measured here: lipid channel max response.

From PubChem BioAssay (NCATS) come the findings set out here.

Inconclusive results are not listed. Calls of active or inactive are those of the source. Unless noted, the call rests on the fitted dose curve; in most records, active means well fitted curve in either direction with a large enough effect (not every such curve was filed as active); inconclusive means small, poorly fitted or top-dose-only effect, or another doubt; inactive means flat fitted curve, though single readings scatter.

Cytochrome P450 3A4 (Homo sapiens), sequence (P08684 whole entry, looked up): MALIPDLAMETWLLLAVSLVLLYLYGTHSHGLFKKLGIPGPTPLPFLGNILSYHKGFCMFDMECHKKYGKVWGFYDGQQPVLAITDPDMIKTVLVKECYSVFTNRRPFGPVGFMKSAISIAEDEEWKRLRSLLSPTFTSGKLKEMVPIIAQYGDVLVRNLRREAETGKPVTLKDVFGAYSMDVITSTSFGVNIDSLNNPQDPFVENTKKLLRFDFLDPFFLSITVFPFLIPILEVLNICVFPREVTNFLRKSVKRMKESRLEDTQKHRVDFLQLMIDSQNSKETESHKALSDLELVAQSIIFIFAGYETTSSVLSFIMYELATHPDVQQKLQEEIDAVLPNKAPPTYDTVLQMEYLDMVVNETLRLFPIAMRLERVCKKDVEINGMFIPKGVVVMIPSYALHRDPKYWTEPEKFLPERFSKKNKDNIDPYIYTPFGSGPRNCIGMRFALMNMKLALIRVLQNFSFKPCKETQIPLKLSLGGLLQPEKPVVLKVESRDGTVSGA
Lysosomal acid glucosylceramidase (Homo sapiens), sequence (P04062 whole entry, looked up): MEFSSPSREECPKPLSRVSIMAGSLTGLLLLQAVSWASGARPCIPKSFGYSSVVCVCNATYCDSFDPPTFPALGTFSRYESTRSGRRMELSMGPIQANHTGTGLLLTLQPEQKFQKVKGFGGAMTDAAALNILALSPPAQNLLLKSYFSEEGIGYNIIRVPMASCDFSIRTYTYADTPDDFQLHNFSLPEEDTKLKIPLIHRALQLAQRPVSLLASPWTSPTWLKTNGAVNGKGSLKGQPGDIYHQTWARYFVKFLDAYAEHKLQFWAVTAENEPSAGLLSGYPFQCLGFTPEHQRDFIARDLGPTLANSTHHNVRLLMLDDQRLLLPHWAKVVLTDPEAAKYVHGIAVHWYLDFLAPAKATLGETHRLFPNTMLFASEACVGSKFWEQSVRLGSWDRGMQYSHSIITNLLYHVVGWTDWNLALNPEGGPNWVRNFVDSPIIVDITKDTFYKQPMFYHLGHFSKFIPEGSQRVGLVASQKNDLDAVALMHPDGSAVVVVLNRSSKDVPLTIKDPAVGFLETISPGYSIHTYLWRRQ
Dual specificity protein kinase CLK4 (Homo sapiens), sequence (Q9HAZ1 whole entry, looked up): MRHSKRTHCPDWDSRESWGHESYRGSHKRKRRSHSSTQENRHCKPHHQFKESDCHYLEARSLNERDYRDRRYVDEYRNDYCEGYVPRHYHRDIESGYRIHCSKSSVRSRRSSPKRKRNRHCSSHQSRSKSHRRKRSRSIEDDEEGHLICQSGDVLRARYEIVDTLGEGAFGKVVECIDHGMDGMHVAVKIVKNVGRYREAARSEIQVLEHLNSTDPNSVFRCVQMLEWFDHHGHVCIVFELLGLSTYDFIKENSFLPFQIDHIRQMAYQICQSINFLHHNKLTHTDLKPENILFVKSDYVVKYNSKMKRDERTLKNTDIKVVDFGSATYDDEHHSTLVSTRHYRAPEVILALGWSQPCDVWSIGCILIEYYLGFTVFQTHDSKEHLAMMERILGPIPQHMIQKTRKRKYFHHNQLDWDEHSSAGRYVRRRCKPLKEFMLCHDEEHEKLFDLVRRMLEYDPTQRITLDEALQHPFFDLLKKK
Cytochrome P450 1A2 (Homo sapiens), sequence (P05177 whole entry, looked up): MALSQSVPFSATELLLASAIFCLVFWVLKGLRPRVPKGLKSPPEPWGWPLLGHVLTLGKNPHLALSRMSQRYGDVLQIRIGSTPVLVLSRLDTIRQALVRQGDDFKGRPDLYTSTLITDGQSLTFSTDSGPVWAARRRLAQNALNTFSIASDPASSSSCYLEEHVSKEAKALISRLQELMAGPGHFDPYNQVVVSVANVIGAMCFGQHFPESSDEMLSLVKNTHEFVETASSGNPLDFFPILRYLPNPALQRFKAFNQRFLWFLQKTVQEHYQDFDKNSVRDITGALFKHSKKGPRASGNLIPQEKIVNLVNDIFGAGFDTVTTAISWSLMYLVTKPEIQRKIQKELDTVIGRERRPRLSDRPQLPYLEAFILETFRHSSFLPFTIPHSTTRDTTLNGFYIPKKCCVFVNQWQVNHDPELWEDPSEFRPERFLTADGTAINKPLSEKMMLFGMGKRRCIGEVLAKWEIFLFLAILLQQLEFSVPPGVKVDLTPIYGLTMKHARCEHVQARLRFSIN
Ubiquitin carboxyl-terminal hydrolase 1 (Homo sapiens), sequence (O94782 whole entry, looked up): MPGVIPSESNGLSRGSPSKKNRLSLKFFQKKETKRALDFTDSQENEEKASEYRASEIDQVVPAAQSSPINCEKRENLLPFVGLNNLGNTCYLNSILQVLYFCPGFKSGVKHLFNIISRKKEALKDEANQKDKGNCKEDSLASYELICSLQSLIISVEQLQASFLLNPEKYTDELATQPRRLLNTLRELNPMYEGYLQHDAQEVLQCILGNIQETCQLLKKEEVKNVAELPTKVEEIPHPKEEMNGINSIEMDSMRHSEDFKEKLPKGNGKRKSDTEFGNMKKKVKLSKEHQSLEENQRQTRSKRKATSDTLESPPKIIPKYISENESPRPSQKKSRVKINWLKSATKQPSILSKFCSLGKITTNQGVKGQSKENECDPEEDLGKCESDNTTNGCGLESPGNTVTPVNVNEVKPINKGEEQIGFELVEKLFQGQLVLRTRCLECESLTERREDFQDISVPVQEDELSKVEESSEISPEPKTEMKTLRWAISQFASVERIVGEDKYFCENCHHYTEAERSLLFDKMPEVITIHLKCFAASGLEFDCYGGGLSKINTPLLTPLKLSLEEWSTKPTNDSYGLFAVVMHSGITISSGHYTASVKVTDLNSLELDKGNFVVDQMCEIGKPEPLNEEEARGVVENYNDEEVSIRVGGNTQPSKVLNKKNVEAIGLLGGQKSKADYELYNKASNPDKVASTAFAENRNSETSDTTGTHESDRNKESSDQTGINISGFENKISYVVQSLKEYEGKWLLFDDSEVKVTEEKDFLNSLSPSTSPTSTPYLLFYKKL
3',5'-cyclic-AMP phosphodiesterase 4B (Homo sapiens), sequence (Q07343 whole entry, looked up): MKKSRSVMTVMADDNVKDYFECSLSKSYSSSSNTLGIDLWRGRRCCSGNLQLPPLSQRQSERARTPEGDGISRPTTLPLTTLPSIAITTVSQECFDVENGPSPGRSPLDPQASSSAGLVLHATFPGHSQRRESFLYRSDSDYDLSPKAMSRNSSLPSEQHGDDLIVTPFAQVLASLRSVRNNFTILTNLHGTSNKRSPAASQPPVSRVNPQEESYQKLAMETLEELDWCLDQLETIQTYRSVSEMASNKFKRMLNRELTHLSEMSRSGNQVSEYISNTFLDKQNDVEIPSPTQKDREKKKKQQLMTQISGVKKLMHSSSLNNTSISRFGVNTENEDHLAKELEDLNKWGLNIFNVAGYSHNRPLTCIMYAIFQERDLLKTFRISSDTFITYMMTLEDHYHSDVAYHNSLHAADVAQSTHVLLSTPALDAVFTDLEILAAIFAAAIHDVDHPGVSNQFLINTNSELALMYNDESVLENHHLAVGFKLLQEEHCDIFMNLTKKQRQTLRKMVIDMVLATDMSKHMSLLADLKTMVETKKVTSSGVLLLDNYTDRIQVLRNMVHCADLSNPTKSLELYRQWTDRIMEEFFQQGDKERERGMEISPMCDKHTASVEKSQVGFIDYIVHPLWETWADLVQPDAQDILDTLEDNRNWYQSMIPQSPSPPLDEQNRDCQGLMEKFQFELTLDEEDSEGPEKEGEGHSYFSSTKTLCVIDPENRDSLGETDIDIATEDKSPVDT
N-terminal Xaa-Pro-Lys N-methyltransferase 1 (Homo sapiens), sequence (Q9BV86 whole entry, looked up): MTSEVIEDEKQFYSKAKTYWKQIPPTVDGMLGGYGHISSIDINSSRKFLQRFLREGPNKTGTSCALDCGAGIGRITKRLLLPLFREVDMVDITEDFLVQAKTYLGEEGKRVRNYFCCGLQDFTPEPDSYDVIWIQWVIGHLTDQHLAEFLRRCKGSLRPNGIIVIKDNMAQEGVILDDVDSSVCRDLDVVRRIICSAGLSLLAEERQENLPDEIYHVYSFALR

For `CC(C)NC(=O)N1CCC2(CC1)CCN(C(=O)c1cccc(F)c1)CC2`, the activity change, negative = inhibition in assay [1] is 10.6% (inactive); in assay [3], 6.56% (inactive); in assay [9], 1.61% (inactive). In addition, the Potency result in assay [2] and in assay [7] was “inactive” each time. In addition, the activity, negative = inhibition in [4] is 7.13% (inactive). Besides, the Potency was > 46 µM (inactive) in assay [5] and 20 µM (active) in assay [8]. Also, in assay [6], the compound was classed as inactive. Moreover, the max response in [9] (setting [17]) is -10.3%; in assay [9] (setting [18]), -8.2%.
For `c1cncc(-c2ccc3ncnc(NCc4cccs4)c3c2)c1`, in assay [10], the Potency is 39.8 µM (active).
Consider `O=c1c(CCc2ccccc2)nc2cnc(N3CCNCC3)nc2n1C1CC1`, for which the Potency in [11] was > 11.4 µM (inactive); in assay [12] it was > 9.22 µM (inactive); in assay [5], > 46 µM (inactive). For the same compound, the activity change, negative = inhibition in [1] is -9.21% (inactive); in assay [3] it was -7.73% (inactive); in assay [9], 2.72% (inactive). In addition, the activity, negative = inhibition in assay [4] is -12.8% (inactive). Besides, the compound was classed as inactive in [6]. Also, the Potency entry in assay [8], in [13], in assay [14] and in assay [15] was “inactive” throughout. Also, the values for the max response in assay [9] (setting [17]) and in assay [9] (setting [18]) were 16.7% and 18.1%, respectively.
Regarding `O=C(Nc1ccccc1)N1CC[C@@]2(CCCN(C(=O)c3ccco3)C2)C1`, the Potency was > 11.4 µM (inactive) in assay [11], 10 µM (active) in assay [2] and > 46 µM (inactive) in assay [5]. Also, the figures for the activity change, negative = inhibition in [1], in assay [3] and in [9] were -6.95% (inactive), 4.43% (inactive) and 0.607% (inactive), respectively. The activity, negative = inhibition in [4] was -3.48% (inactive). Further, in [6], the outcome was inactive. Besides, the Potency result in [16] was “inactive”. Further, the figures for the max response in assay [9] (setting [17]) and in assay [9] (setting [18]) were 5.04% and 7.34%, respectively.
